Experimental findings from PubChem BioAssay AID2284383 (EPA ToxCast) are described below.

The target in this assay is human Retinoic Acid Receptor gamma (RARg) Agonism, RARG (gene 5916) (UniProt P13631). As to the kind of experiment: ERF_TW_NR_COA_hRARG: Eurofins (ERF) Nuclear Receptor (NR) Functional Coactivator Assay for human Retinoic Acid Receptor gamma (RARg) Agonism. As for the experimental part: ERF_TW_NR_COA_hRARG is a biochemical, single-readout assay that uses extracted gene-proteins in a cell-free assay. Measurements were taken 16 hours after chemical dosing in a 96-well plate. […] It is designed to measure FRET using a type of binding reporter as detected by fluorescence intensity of AM580 with fluorimetry technology.Data from the assay component ERF_TW_NR_COA_hRARG was analyzed at the assay endpoint, ERF_TW_NR_COA_hRARG, in the positive analysis fitting direction relative to DMSO as the negative control and baseline of activity. Using a type of binding reporter, gain-of-signal activity can be used to understand changes in binding as they relate to gene RARG. To generalize the intended target to other relatable targets, this assay endpoint is annotated to the nuclear receptor intended target family, where the subfamily is non-steroidal.
Human recombinant retinoic acid receptor […] (RARgamma) receptors expressed in bacteria are used. Test compound and/or vehicle is incubated with the 25 nM receptors and binding buffer in modified Tris-HCl buffer pH 7.4 for 16 hours at 4C. Determination of the amount of complex formed is read spectrofluorimetrically (excitation:337 nm, emission:620/665 nm). Test compound-induced increase in fluorescence by 50 percent or more (>/= 50%) relative to the 0.3 uM AM580 response indicates possible RARgamma receptor agonist activity. […] Membrane protein may change from lot to lot, the concentration used will be adjusted if necessary.

Inconclusive results are not listed. Calls of active or inactive are those of the source. The calls were made as follows: active = hit-call score of the fitted dose curve at least 0.9, where 1 is the maximum; inconclusive = response in the unintended direction; inactive = score below 0.9.

human Retinoic Acid Receptor gamma (RARg) Agonism, RARG (gene 5916), sequence (P13631 whole entry, looked up): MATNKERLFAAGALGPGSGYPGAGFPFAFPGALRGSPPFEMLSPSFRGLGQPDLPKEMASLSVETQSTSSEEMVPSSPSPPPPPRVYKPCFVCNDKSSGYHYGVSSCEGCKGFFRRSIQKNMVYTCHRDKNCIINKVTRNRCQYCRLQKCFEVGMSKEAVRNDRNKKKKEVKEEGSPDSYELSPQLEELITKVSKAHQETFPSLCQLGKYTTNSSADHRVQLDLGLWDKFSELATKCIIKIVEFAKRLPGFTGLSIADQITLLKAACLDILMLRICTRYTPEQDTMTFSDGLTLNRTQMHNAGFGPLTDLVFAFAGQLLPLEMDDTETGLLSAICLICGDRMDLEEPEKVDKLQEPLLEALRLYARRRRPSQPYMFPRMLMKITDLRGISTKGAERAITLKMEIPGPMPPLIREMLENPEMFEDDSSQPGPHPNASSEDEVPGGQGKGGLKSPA

Take `Cc1ccc2cc3c(ccc4ccccc43)c3c2c1CC3`: the outcome was inactive. As a reminder, the AC50 is the midpoint of the concentration-response curve, whichever way the signal moves. `ClC1=C(Cl)[C@]2(Cl)[C@@H]3[C@@H]4C[C@@H]([C@H]5O[C@@H]45)[C@@H]3[C@@]1(Cl)C2(Cl)Cl`: the AC50 was 6.6 µM (active).

As to `ClC1=C(Cl)[C@]2(Cl)[C@@H]3[C@H]4C[C@H]([C@@H]5O[C@H]45)[C@@H]3[C@@]1(Cl)C2(Cl)Cl`, the concentration at half-maximal activity (AC50) is 6.15 µM (active).
